Only some compounds are listed: those with a hit (about 6.2% of all), similar ones and a draw of the others.
HT1080-NT tox = qHTS for induction of synthetic lethality in tumor cells producing 2HG: qHTS for the HT-1080-NT fibrosarcoma cell line | Potency, µM (titrated, usually from 46.1 µM), for inactives: at the highest dose activity, negative = less viability, actives largely listed as cytotoxic | 360,000 tested, 1.6% active | HT-1080-NT fibrosarcoma viability, CellTiter-Glo ATP luminescence, 48 h;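 note: NT is the 2HG producing partner of a matched IDH1 knockdown line; 0% = DMSO-treated cells and -100% = media-only wells without cells; nearly all actives have a fitted effect of over 55% in size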
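A 48-hour cytotoxicity screen used HT-1080-NT cells plated 2 hours before compound delivery. ATP-based CellTiter-Glo luminescence measured viability, normalized to DMSO and no-cell controls.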
HT1080 IDH1KD tx = qHTS for induction of synthetic lethality in tumor cells producing 2HG: qHTS for the HT-1080-IDH1KD cell line | HT-1080 IDH1 knockdown viability, ATP luminescence, 48 h | Potency, µM (titrated, usually from 46.1 µM), for inactives: at the highest dose activity, negative = toxicity, hits mostly cytotoxic | 360,000 tested, 2% active;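 note: 0% = DMSO wells and -100% = cell-free medium wells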
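In this qHTS, HT-1080 cells depleted of IDH1 are exposed for 48 h at 37 °C to compound titrations. Toxicity is scored from CellTiter-Glo luminescence, with DMSO as full viability and medium alone as none.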
KB-V1 cytotox = qHTS assay for MDR1-selective chemotherapeutics: Primary screen using the drug-selected MDR subline cells KB-V1; KB-V1 MDR cells viability, CellTiter-Glo, 72 h; Potency, µM (series often up to 46.1 µM), most hits filed as cytotoxic; 400,000 tested, 3.4% active; note: % is set by controls: 0 for no effect and ±100 for the full control effect; nearly all actives have a fitted effect of over 60% in size
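Following 72 h at 37 degrees C with compound, KB-V1 cell viability was read by CellTiter-Glo luminescence, medium being phenol-red-free DMEM plus 10% FBS; concentration-response parameters came from normalized, curve-fitted qHTS data.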
S2 tox = Viability Counterscreen for Primary qHTS for Inhibitors of ATXN expression; AID 651635, 2014; 400,000 tested, 0.49% active; S2 cells (HEK-293 line with an ATXN2-luciferase reporter) viability, CellTiter-Fluor protease fluorescence, 24 h; Potency, µM (series often up to 56.7 µM), hits mostly cytotoxic; note: nearly all actives have a fitted effect of over 40% in size
ATXN2 expr inh = Primary qHTS for Inhibitors of ATXN expression; HEK-293 ATXN2-luciferase reporter, luminescence, 24 h; 360,000 tested, 0.72% active; AID 1745845, 2022; Potency, µM (highest dose often 57 µM), for the others: at the top dose activity change, negative = inhibition, hits mostly inhibitors; note: % is set by controls: 0 for no effect and ±100 for the full control effect; nearly all actives have a fitted effect of over 55% in size
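qHTS (up to 57 uM final) was run with 24 h compound exposure of reporter cells at 37 °C. Each well was multiplexed: SteadyGlo luminescence measured ATXN2-luciferase expression after a fluorogenic Gly-Phe-AFC viability readout (25 uM final).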
KB-3-1 cytotox = qHTS assay for MDR1-selective chemotherapeutics: Primary screen using the parental adenocarcinoma cell KB-3-1; 400,000 tested, 1.4% active; Potency, µM (titrated, usually from 46.1 µM), hits mostly cytotoxic; KB-3-1 viability, CellTiter-Glo ATP luminescence, 72 h; AID 1347075, 2019; note: % is set by controls: 0 for no effect and ±100 for the full control effect; nearly all actives have a fitted effect of over 60% in size
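Screening of KB-3-1 cells (DMEM, 10% FBS, phenol-red free) ran from lowest to highest compound concentration; after 72 h at 37 °C viability was read luminescently and curves fitted.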
Active calls of the source: *; i = inactive; ? = inconclusive; · = not tested or not shown; ! = not active in a repeat. Calls come from the whole dose curve; as a rule, active = well fitted curve in the direction sought with a large enough effect; inconclusive = small, poorly fitted or top-dose-only effect, or another doubt; inactive = no such curve, though single readings can be large; an effect the other way counts as inactive or inconclusive. Potency is the fitted concentration of half-maximal effect.

SMILES | HT1080-NT tox | HT1080 IDH1KD tx | KB-V1 cytotox | S2 tox | ATXN2 expr inh | KB-3-1 cytotox
COc1ccc(-c2[nH]ncc2N=Nc2ccccc2)cc1 | 16.4µM* | 16.4µM* | ? | ? | ? | ?
COc1ccc2nc(NC(=O)Nc3ccccc3OC)sc2c1 | ? | ? | 4.61µM* | i | 32.0% | 5.17µM*
CC(=O)Nc1ccc(NC(=O)C(Cc2ccccc2)NS(=O)(=O)c2ccc3c(c2)oc(=O)n3C)cc1 (centres undefined) | · | · | i | i | 8.7% | i
COc1ccc(N(CC(=O)NC2CCCC2)C(=O)Cn2nnc(-c3ccc(F)cc3)n2)cc1OC | -3.8% | 0.2% | i | i | -8.1% | i
CCN(c1ccc(OC)cc1)S(=O)(=O)c1ccc2[nH]c3c(c2c1)CCCCC3 | · | · | 18.4µM* | ? | ? | 8.2µM*
CS(=O)(=O)N1CCN(C(=O)CCc2ccccc2)CC1 | 2.0% | 10.9% | i | ? | -5.0% | i
Cc1ccc(-n2c(Cc3cccn3C)nnc2SCC(=O)Nc2ccc3c(c2)OCO3)cc1 | -9.3% | ? | 3.66µM* | i | -6.9% | i
Cc1c(C(=O)N2CCCC2)sc2ncnc(NCCCN3CCOCC3)c12 | · | · | · | i | · | ·
Cc1cccc(Cn2c(=O)n(CC3CCC(C(=O)NC(C)C)CC3)c(=O)c3sccc32)c1 (centres undefined) | · | · | i | i | 9.2% | i
CC(C)(C)c1ccc(Cn2c(=N)n(CC(O)c3ccco3)c3ccccc32)cc1 (centres undefined) | 23.1µM* | 20.6µM* | ? | 21.2µM* | ? | ?
O=C1c2cccc(NCCNCCO)c2C(=O)c2cccc(NCCNCCO)c21 | ? | 8.2µM* | i | 17.8µM* | 4.47µM* | ?
O=C(COc1ccccc1C(=O)OCC(=O)Nc1cccc2ccccc12)Nc1ccc(Br)cc1 | · | · | i | · | · | i
O=C(N/N=C/C=C/c1ccccc1[N+](=O)[O-])c1ccncc1 | -2.6% | -12.9% | ? | i | 8.5% | i
C(=C\c1ccc2ccccc2n1)/c1ccccc1 | ? | ? | i | i | · | ?
COc1ccccc1NC(=O)N1CCN(c2ccc3nnc(-c4ccc(F)cc4)n3n2)CC1 | 25.9µM* | ? | ? | · | 17.8µM*! | i
Cc1ccc(/C=C2\SC(=S)N(CCCC(=O)Nc3ccccc3C(=O)O)C2=O)cc1 | 25.4% | 10.5% | ? | i | 12.6µM* | i
COCCn1c(C)cc(C(=O)CSc2nc3ccccc3c(=O)n2Cc2ccco2)c1C | -1.6% | -1.7% | 0.651µM* | i | 15.1% | ?
OC[C@@H]1CCC[C@@H](n2cnc3c(=S)nc[nH]c32)O1 | · | · | i | · | · | ?
CC(=O)Nc1nc2ccccc2n1Cc1ccccc1Cl | 18.4µM* | ? | ? | ? | -24.8% | ?
Fc1ccc(COc2cccc(CNCc3ccncc3)c2)cc1 | 0.0% | -15.9% | ? | i | ? | ?
O=C1c2ccccc2C(=O)N1CCc1csc(-c2ccc(F)cc2)n1 | -21.9% | -18.6% | ? | i | 0.9% | i
Cc1ccc(S(=O)(=O)c2c(C)nn(C(C)(C)C)c2OC(=O)c2ccco2)cc1 | 23.1µM* | ? | i | i | -23.7% | i
O=C1C2C3C=CC(C4CC34)C2C(=O)N1CCc1ccccc1 (centres undefined) | 0.1% | -1.9% | 18.4µM* | i | 40.7% | i
O=c1/c(=C/c2ccccn2)sc2nc3ccccc3n12 | 5.7% | 10.5% | i | i | -35.2% | i
COC(=O)c1sc2ccccc2c1NC(=O)c1ccc(S(=O)(=O)N2CC(C)CC(C)C2)cc1 (centres undefined) | 5.0% | -5.9% | i | i | 9.3% | i
SMILES | HT1080-NT tox | HT1080 IDH1KD tx | KB-V1 cytotox | S2 tox | ATXN2 expr inh | KB-3-1 cytotox
Cc1ccc(Cl)cc1NC(=O)c1ccc2snnc2c1 | · | · | i | i | 6.1% | i
COc1cccc(/C=C2\CCC(C3CCCC3)C2=O)c1 (centres undefined) | 4.1% | 6.0% | i | i | 55.5% | i
CCCCCCCn1c(NC(=O)CC)nc2ccccc21 | -25.0% | ? | 9.2µM* | i | ? | ?
Cc1ccc(C2CC(c3ccc(NS(C)(=O)=O)cc3)=NN2C(=O)c2ccco2)cc1 (centres undefined) | -13.4% | -23.8% | i | i | -12.3% | i
CCn1cc(C(=O)N2CCN(c3ccccc3F)CC2)c(=O)c2cc(S(=O)(=O)N(C)C3CCCCC3)ccc21 | · | · | i | i | -0.8% | i
CCOc1ccn(-c2ccc(F)cc2)c(=O)c1C(=O)Nc1ccc(Oc2ccnc(N)c2Cl)c(F)c1 | · | · | · | · | -21.9% | ·
O=C(OCC12CC3CC(CC(C3)C1)C2)c1ccc(NCc2cc(O)ccc2O)cc1 | ? | 20.6µM* | i | 12.6µM* | 10µM* | ?
COc1cc(OC)c2nc(-c3cc4c(c(OC)c3)OCCN(C(=O)C(C)c3n[nH]c(=O)c5ccccc35)C4)cc(C)c2c1 (centres undefined) | · | · | · | i | · | ·
CCOc1ccc(NC(=O)c2ccccn2)cc1 | ? | ? | 20.6µM* | i | 10µM* | ?
CCOc1cc(C(=O)OCC(=O)Nc2c(C)cccc2C)ccc1OCC(=O)N1CCOCC1 | 4.1% | 3.4% | i | i | · | i
O=C(COC(=O)c1ccc(Cl)nc1)Nc1nnc(-c2ccccc2)o1 | 6.1% | 19.9% | 14.6µM* | i | 6.4% | i
CSC1SCC2C(=O)N(C)C(C(C)C)C(=O)OCC(NC(=O)c3cnc4ccccc4n3)C(=O)NC(C)C(=O)N(C)C1C(=O)N(C)C(C(C)C)C(=O)OCC(NC(=O)c1cnc3ccccc3n1)C(=O)NC(C)C(=O)N2C (centres undefined) | -31.5% | 0.0012µM* | 1.64µM* | ? | -62.6% | i
CCOC(=O)N1CCN(Cc2ccc3c(c2)CN(C(=O)c2sc(C)nc2C)CCO3)CC1 | · | · | · | i | · | ·
CCCNc1nc(Nc2ccc([N+](=O)[O-])cc2)nc(N2CCOCC2)n1 | · | · | i | · | · | i
COc1ccc(CN2C(=O)c3ccccc3C2C(=O)NC2CCCC2)c(OC)c1 (centres undefined) | 8.9% | -3.4% | 3.66µM* | i | -3.3% | i
CO/N=C/C(=N\Nc1ccc(C)cc1)C(=O)c1ccc(OC)cc1 | ? | 2.91µM* | 4.61µM* | ? | -25.2% | 5.17µM*
COc1ccc(C=CC(=O)c2ccc(OC)c(OC)c2)cc1O | -11.4% | 20.6µM* | ? | ? | · | ?
Cc1cc(S(=O)(=O)Nc2cccc(Cl)c2)c(C)s1 | -8.3% | -8.5% | i | i | -17.2% | i

From PubChem
